Drawing on PubChem BioAssay (EPA / NIEHS), this text covers AC50 and outcome for 34 compounds.

In general, AC50 refers to the concentration at which the activity in the assay is half-maximal.

Records with an inconclusive call do not appear. Active and inactive are the calls of the source. How the source made its calls: active means hit-call score of the fitted dose curve at least 0.9, where 1 is the maximum; inconclusive means response in the unintended direction; inactive means score below 0.9.

Cellular tumor antigen p53 (Homo sapiens), sequence (P04637 whole entry, looked up): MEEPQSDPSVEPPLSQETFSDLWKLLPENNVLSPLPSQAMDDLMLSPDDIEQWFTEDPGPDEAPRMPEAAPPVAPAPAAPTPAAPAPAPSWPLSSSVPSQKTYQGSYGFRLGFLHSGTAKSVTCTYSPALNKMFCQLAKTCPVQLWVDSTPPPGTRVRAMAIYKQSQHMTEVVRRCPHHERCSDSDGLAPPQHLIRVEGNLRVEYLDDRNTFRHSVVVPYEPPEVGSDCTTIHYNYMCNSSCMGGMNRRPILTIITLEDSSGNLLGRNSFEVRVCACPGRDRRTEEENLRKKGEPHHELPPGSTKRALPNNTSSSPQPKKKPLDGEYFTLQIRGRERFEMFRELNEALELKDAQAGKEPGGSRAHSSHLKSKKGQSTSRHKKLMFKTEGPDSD

Test system in one assay: not listed separately
The assay can be described thus: TOX21_p53_BLA_p2_viability: Viability Assessment in the Tox21 HCT-116 p53 Agonism Beta-lactamase Assay, Phase 2 (AID 2283591).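 Further: compound exposure lasted 16 h at 37 °C; actives lower the ATP signal meaning cytotoxicity.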 The gist of the method: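 HCT116 p53-bla cells, 4000/well, dosed after 5 h plating (217-fold dilution of DMSO stocks) and incubated 16 h at 37C. Viability taken as cellular ATP by CellTiter-Glo luminescence after 30 min RT; signal loss marks cytotoxicity.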
Regarding `CCCCCCCCCCCCCOS(=O)(=O)O`, the concentration at half-maximal activity (AC50) was 82.4 µM (active). Turning to `CCCCNC(=O)NS(=O)(=O)c1ccc(C)cc1`, the call was inactive.

Consider `CCOc1ccccc1OCC`, for which the call was inactive. On the same count and under the same terms, with `CC(=O)Nc1ccc(CC(=O)O)cc1` the entry was “inactive”; with `O=C(OCc1ccccc1)C(=O)OCc1ccccc1`, “inactive”; with `CC(C#N)(CCC(=O)O)N=NC(C)(C#N)CCC(=O)O` (stereo not drawn), “inactive”. On the same count and under the same terms, the same measure for `CCCCCCOC(=O)CC`: “inactive”. On to `Cc1ccc(Nc2ccc(O)c3c2C(=O)c2ccccc2C3=O)cc1`, for which the outcome was inactive. `CC(C)=CCCC(C)=CCCC(C)=CCO`: the compound was classed as inactive. The same measure, in the same setting: with `COC(C)CCO` (stereo not drawn) the entry was “inactive”; with `CCC(=O)OCc1ccccc1`, “inactive”. On the same count and under the same terms, with `CC1(C)[C@H]2CC[C@]1(C)[C@H](O)C2` the entry was “inactive”. `C=C(C)C(=O)O[C@H]1C[C@@H]2CC[C@@]1(C)C2(C)C`: the result was inactive.

A further assay has as its target Cellular tumor antigen p53 (Homo sapiens) (UniProt P04637). In words: TOX21_p53_BLA_p2_ratio: Tox21 HCT-116 p53 Agonism Beta-lactamase Assay, Ratio, Phase 2 (AID 2283592). In short, it runs like this:
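Read-out is the blue/green (460/530 nm, 405 nm excitation) ratio after 2 h CCF4-AM loading, fitted as gain versus DMSO. Compounds, pinned at 217-fold dilution from DMSO stocks, stayed 16 h on HCT-116 beta-lactamase reporter cells seeded 5 h earlier.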
Consider `CC(C)Oc1ccccc1O`, for which the result was inactive. `CC1=CCC2C(C1)C2(C)C` (stereo not drawn): the outcome was inactive. Same read-out and setting: the same measure for `CN1[C@@H]2CC(OC(=O)[C@H](CO)c3ccccc3)C[C@H]1[C@@H]1O[C@@H]12` (stereo partly drawn): “inactive”; for `CC(C)(N)CO`: “inactive”. On to `CC(=O)c1c(C)cc(C(C)(C)C)cc1C`, for which the outcome was inactive. The same measure, in the same setting: the same measure for `O=C(O)CCSCCC(=O)O`: “inactive”; for `CC(=O)O[C@H](CC(=O)[O-])C[N+](C)(C)C`: “inactive”.

Turning to `CCCCCC(CO)CCC` (stereo not drawn), the outcome was inactive. On the same count and under the same terms, with `C=COCCOCCOCCOC=C` the entry was “inactive”; with `CCCCCC(=O)OCCc1ccccc1`, “inactive”; with `CC1(C)C(=O)N(Br)C(=O)N1Cl`, “inactive”.

For `Nc1ccc(S(=O)(=O)O)c(N)c1`, the result was inactive. Still for that read-out and setting: with `CCCCCCOC(=O)CCCCC` the entry was “inactive”.

Regarding `CCOC(=S)SSC(=S)OCC`, the outcome was inactive. Same read-out and setting: with `CNCCO` the entry was “inactive”.

Test system in a further assay: not listed separately
The assay can be described thus: TOX21_p53_BLA_p3_viability: Viability Assessment in the Tox21 HCT-116 p53 Agonism Beta-lactamase Assay, Phase 3 (AID 2283593).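 Further: cells exposed to compound for 16 h before reading.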 The gist of the method: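 HCT116 cells, 4000/well, dosed 5 h after plating by pin transfer (217-fold dilution from DMSO stock) and incubated 16 h at 37C, 5% CO2. Viability read as ATP luminescence with CellTiter-Glo after 30 min at room temperature.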
`CC(C)=CCO`: the outcome was inactive. Same read-out and setting: the same measure for `CN1[C@@H]2CC(OC(=O)[C@H](CO)c3ccccc3)C[C@H]1[C@@H]1O[C@@H]12` (stereo partly drawn): “inactive”. Same read-out and setting: with `CCCCCCCCCCCCCOS(=O)(=O)O` the entry was “inactive”; with `OC[C@H]1O[C@H](O[C@]2(CCl)O[C@H](CCl)[C@@H](O)[C@@H]2O)[C@H](O)[C@@H](O)[C@H]1Cl`, “inactive”; with `CC(C)(N)CO`, “inactive”. The same measure, in the same setting: the same measure for `CCCCNC(=O)NS(=O)(=O)c1ccc(C)cc1`: “inactive”; for `CC(=O)c1c(C)cc(C(C)(C)C)cc1C`: “inactive”. Consider `CCCCCOC(=O)CCC`, for which the outcome was inactive.

Turning to `OCC(CO)(CO)COCC(CO)(CO)CO`, the call was inactive. Same read-out and setting: the same measure for `CC(=O)Nc1ccc(CC(=O)O)cc1`: “inactive”; for `CC(=O)O[C@H](CC(=O)[O-])C[N+](C)(C)C`: “inactive”.

In the case of `CCCCCC(=O)OCCc1ccccc1`, the compound was called inactive.

Turning to `CC(C#N)(CCC(=O)O)N=NC(C)(C#N)CCC(=O)O` (stereo not drawn), the outcome was inactive. On the same count and under the same terms, with `Cc1ccc(Nc2ccc(O)c3c2C(=O)c2ccccc2C3=O)cc1` the entry was “inactive”. Turning to `CC(C)=CCCC(C)=CCCC(C)=CCO`, the result was inactive.

Consider `CC1(C)C(=O)N(Br)C(=O)N1Cl`, for which the compound was classed as inactive. In the case of `CC(C)c1ccc(C(C)C)cc1`, the compound was classed as inactive. The same measure, in the same setting: with `Nc1ccc(S(=O)(=O)O)c(N)c1` the entry was “inactive”; with `COC(C)CCO` (stereo not drawn), “inactive”; with `C=CCOC(=O)CCC1CCCCC1`, “inactive”.

Turning to `CCC(=O)OCc1ccccc1`, the outcome was inactive. As to `CCCCCCOC(=O)CCCCC`, the call was inactive.

Take `CC1(C)[C@H]2CC[C@]1(C)[C@H](O)C2`: the compound was called inactive. Still for that read-out and setting: the same measure for `CCOC(=S)SSC(=S)OCC`: “inactive”; for `C=C(C)C(=O)O[C@H]1C[C@@H]2CC[C@@]1(C)C2(C)C`: “inactive”.
